Values joined by “and” are separate entries in the source; they are usually repeats but may differ in a detail not shown here. Identical values can stand only once.
The compounds below were run on HL-1 (assay: cardiomyocyte survival under oxidative or metabolic stress – cell-based, panel, H9c2 and HL-1, ATP luminescence, set 2, SAR follow-up (AID 651871;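 note: cells exposed to stressor for 2 h before ATP readout; reference of the scale not given here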)). Conditions: H9c2/HL-1 cardiomyocytes, 2-deoxyglucose stress, with 2-deoxyglucose, run 4, at 79 µM (top of the series).

| Structure (SMILES) | activity (protection/inhibition) |
| --- | --- |
| COc1ccc2nc(-c3cc(OC)c(OC)c(OC)c3)cc(C(=O)NCC(=O)Nc3ccc(C(C)=O)cc3)c2c1 | 68.7% |
| CCOC(=O)c1cccc(NC(=O)CNC(=O)c2cc(-c3cc(OC)c(OC)c(OC)c3)nc3ccccc23)c1 | 54.1% |
| COc1ccc2c(c1OC)C(=O)N1c3ccccc3C(=O)N(Cc3cccc(Cl)c3Cl)C21 (stereo not drawn) | 33.5% and -8.11% |
